# Source: PubChem
# Only some compounds are listed: those with a hit (about 5.1% of all), similar ones and a draw of the others.
# Tau fluor counter = counter-screen for tau fibril formation inhibitors; AID 1463; Potency, µM (series often up to 57.7 µM), for the others: at the top dose activity change, negative = decrease; tau K18 P301L Alexa594 fluorescence, heparin fibrillization; 0.93% of 280,000 active; note: potency is the fitted concentration of half-maximal effect; nearly all actives have a fitted effect of over 55% in size
#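 Human K18 P301L tau (15 uM unlabeled plus 0.24 uM Alexa 594-labeled, final) in 100 mM sodium acetate pH 7 was mixed with compound and 20 uM heparin and incubated 6 hr at 37 C.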
# PNC inhibitor = blocks assembly of the perinucleolar compartment; PC3M PTB-GFP, PNC prevalence imaging, 16 h; active compounds read low; activity change (PNC), negative = inhibition, % at 10 µM; 3.1% of 140,000 active;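 active = readout at or below -70, meaning at least 70% loss of cells showing the perinucleolar compartment, a nuclear body marking cancer cells; inconclusive = readout between -30 and a set limit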;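 note: plate controls were DMSO wells for no effect and camptothecin positive control wells for full effect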
#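 PC3M cells stably expressing PTB-GFP, 750–1000 cells/well, treated 16 h at 37 °C with compound (23 nl of library stock), in duplicate. After paraformaldehyde fixation and Hoechst stain, imaged at 20x; PNC prevalence scored by image analysis.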
# KDM4E inh = inhibitors of human JMJD2E histone demethylase. AID 2147. 1.6% of 230,000 active. B2RXH2. Potency, µM (titrated, usually from 57.1 µM), for inactives: top-dose activity change, negative = inhibition, usual class: inhibitors. JMJD2E catalytic domain, FDH-coupled NADH fluorescence (FDH is formaldehyde dehydrogenase);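 note: potency is the fitted concentration of half-maximal effect; 0% = wells with enzyme and -100% = buffer wells without enzyme; nearly all actives have a fitted effect of over 50% in size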
# Target sequence (B2RXH2 1-337 limits assumed): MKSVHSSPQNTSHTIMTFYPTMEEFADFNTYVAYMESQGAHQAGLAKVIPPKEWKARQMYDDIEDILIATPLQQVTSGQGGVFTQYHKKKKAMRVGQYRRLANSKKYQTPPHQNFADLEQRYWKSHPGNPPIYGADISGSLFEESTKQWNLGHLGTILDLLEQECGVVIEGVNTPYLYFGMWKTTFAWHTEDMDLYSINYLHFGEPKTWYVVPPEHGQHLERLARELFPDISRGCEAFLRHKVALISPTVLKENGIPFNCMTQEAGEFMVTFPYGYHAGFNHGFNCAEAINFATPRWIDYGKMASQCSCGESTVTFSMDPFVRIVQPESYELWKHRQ
# Tau ThT inhib = tau fibrillization inhibition (ThT binding); P10636; recombinant tau K18 P301L, heparin-induced fibrillization, ThT fluorescence; Potency, µM (titrated, usually from 57.4 µM), for inactives: at the highest dose activity, negative = inhibition, usual class: inhibitors; 2.1% of 270,000 active; note: potency is the fitted concentration of half-maximal effect; nearly all actives have a fitted effect of over 55% in size
#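 ThT emission at 510 nm, taken 1 hr after adding 30 uM dye, quantifies aggregates formed when 20 uM heparin acts on human tau K18 P301L for 6 hr at 37 C.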
# NPSR antagonist = blocks cAMP signaling of the human neuropeptide S receptor; Q6W5P4; CHO-NPSR cells, cAMP TR-FRET, antagonist mode; Potency, µM (titrated, usually from 38.3 µM), without a hit: at the highest dose activity change, negative = inhibition, hits mostly inhibitors; 1% of 220,000 active; AID 1461; note: potency is the fitted concentration of half-maximal effect; nearly all actives have a fitted effect of over 50% in size
# Target sequence (Q6W5P4 whole entry, looked up): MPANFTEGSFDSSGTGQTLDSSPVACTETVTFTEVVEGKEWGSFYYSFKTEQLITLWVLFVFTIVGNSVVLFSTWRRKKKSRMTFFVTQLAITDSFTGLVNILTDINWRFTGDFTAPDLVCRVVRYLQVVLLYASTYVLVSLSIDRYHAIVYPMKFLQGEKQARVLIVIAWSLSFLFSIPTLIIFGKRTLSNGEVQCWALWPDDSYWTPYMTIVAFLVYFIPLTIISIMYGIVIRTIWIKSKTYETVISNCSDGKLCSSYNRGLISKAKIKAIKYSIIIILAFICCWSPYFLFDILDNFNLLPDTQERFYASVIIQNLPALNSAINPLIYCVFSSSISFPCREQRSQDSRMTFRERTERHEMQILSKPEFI
# Tau FP inhib = blocks human tau fibril formation measured by polarization | P10636 | K18 P301L tau heparin fibrillization, Alexa594 FP, 6 h | Potency, µM (doses to about 57.7 µM), for inactives: top-dose activity, negative = inhibition, most hits filed as inhibitors | 0.39% of 280,000 active; note: potency is the fitted concentration of half-maximal effect; nearly all actives have a fitted effect of over 55% in size
#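 Recombinant K18 P301L […], labeled with Alexa 594 at 0.24 uM over 15 uM unlabeled; heparin inducer 20 uM final; 37 C, 6 hr; FP endpoint.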
# The depositor's hits bear a star; ? = inconclusive; · = no result shown; [ ] = remark or other dose. Unless noted, calls come from the whole dose curve; as a rule, active = well fitted curve in the direction sought with a large enough effect; inconclusive = small, poorly fitted or top-dose-only effect, or another doubt; inactive = no such curve, though single readings can be large; an effect the other way counts as inactive or inconclusive. Unless noted, % is set by controls: 0 for no effect and ±100 for the full control effect.
SMILES,Tau fluor counter,PNC inhibitor,KDM4E inh,Tau ThT inhib,NPSR antagonist,Tau FP inhib
CC(=O)Nc1ccc(/C=N/NC(=O)c2cc3ccccc3nc2C)cc1,-3%,?,-4%,-4%,8%,4%
N#Cc1nc(-c2ccco2)oc1N1CCC(C(N)=O)CC1,-8%,38,3.5µM*,-2%,-1%[46.1 µM],-5%
CCCCNS(=O)(=O)c1ccc2nc(SCC(=O)Nc3ccccc3Cl)[nH]c2c1,?,-6,-8%,2%,-16%[46.1 µM],25µM*
CC(=O)c1cccc(NC(=O)c2ccc(NS(C)(=O)=O)cc2)c1,3%,-119*,0%,4%,6%,6%
Cc1ccc(NC(=O)NC2=NN(c3ccccc3)C(=O)/C2=C2/CCCN2C)cc1,?,·,-6%,?,-11%,?
Cc1ccc(-c2nnc(Nc3cccc(Br)c3)c3ccccc23)cc1S(=O)(=O)N1CCCCC1,-13%,·,·,4%,·,?
Cc1ccccc1C(=O)Nc1nnc(S(=O)(=O)N(C)Cc2ccc(Cl)cc2)s1,-21%,·,·,8%,·,-7%
CCOC(=O)C1CCCN(C(=O)Cn2sc3nc(C)cc(C)c3c2=O)C1 (centres undefined),-28%,?,?,11µM*,?,25µM*
CC(C)(C)c1cc(C(c2cccnc2)N2CCN(CCO)CC2)cc(C(C)(C)C)c1O (centres undefined),-22%,3,-2%,20µM*,?,?
Cc1cc(/C=C2\SC(=S)NC2=O)c(C)n1-c1ccccc1,?,·,-25%,7.1µM*,?,?
Cn1c(=O)c(N)c2c3c(c(Br)ccc31)C(=O)c1ccccc1-2,?,·,25µM*,14µM*,16%,-13%
COc1ccc(CCNC(=O)Cc2ccc(OCc3ccccc3)c(OC)c2[N+](=O)[O-])cc1OCc1ccccc1,-25%,-101*,7%,-7%,-21%[46.1 µM],-2%
COc1ccc2nc(N(Cc3cccnc3)C(=O)c3ccco3)sc2c1,-9%,·,·,-7%,·,-3%
CCC(=O)c1ccc(O)c(CC=C(C)C)c1,-5%,12,-3%,-3%,8%[46.1 µM],0%
N=C1/C(=C/c2cccn2-c2ccc([N+](=O)[O-])cc2)C(=O)N=C2SC=CN12,-1%,?,1%,-4%,22%,6%
COCCCNc1ncnc2c1c(-c1ccccc1)cn2-c1ccc(C)c(Cl)c1,2%,·,·,-7%,·,7%
NC(=O)c1cc(S(=O)(=O)NCC2CCC(C(=O)Nc3ccc(Cl)cc3)CC2)cs1 (centres undefined),-2%,·,·,11%,·,?
CCOC(=O)c1c(N)sc2c1CCC(CC)C2 (centres undefined),?,36,1%,?,0%[46.1 µM],0%
Cc1ccc(CCNC(=O)CCCc2nnc3n(C)c(=O)c4sccc4n23)cc1,2%,·,·,2%,·,-3%
CC(=O)Nc1ccc(S(=O)(=O)N2CCN(c3cc(C)nc4ccccc34)CC2)cc1,1%,?,3%,5%,-15%[46.1 µM],-5%
CC(Oc1ccc(Cl)cc1)C(=O)NNC(=S)NC(=O)c1ccco1 (centres undefined),-19%,?,20µM*,?,-16%,-15%
CCN(CC)C1=CC2=CC(=C(C#N)C#N)CCC2CC1 (centres undefined),7%,-134*,-2%,9%,-23%,-4%
CC(=O)NCCC(=O)Nc1sc2c(c1-c1nc3ccccc3[nH]1)CCCC2,?,-80*,?,?,-23%[46.1 µM],13%
CC(C)Oc1cc(NC(=O)CSCC(=O)Nc2cccc(C(F)(F)F)c2)c(Cl)cc1Cl,?,-4,-9%,-12%,?,35µM*
Cc1cc(C=C2C(=O)c3ccccc3C2=O)c(C)n1-c1ccc(Cl)cc1,-18%,20,6%,?,-13%[46.1 µM],7%
SMILES,Tau fluor counter,PNC inhibitor,KDM4E inh,Tau ThT inhib,NPSR antagonist,Tau FP inhib
CCc1ccc2oc(C(=O)Nc3cc(C)ccc3C)cc(=O)c2c1,4%,·,·,6%,·,-6%
COc1ccc(C(=O)/C=C/N(C)C)cc1,-14%,-80*,8%,?,-8%[46.1 µM],?
O=C(NCc1ccccc1Cl)c1ccc(CSCc2ccccc2Cl)o1,-17%,·,·,-11%,·,5%
N#C/C(=C/C=C/c1ccccc1)C(=O)Nc1ccccc1,-18%,?,?,?,5%[46.1 µM],-9%
COc1ccc(C(=O)Nc2nc3c(s2)Cc2cc(OC)ccc2-3)cc1,4µM*[quencher],-22,-6%,2µM*,-13%[46.1 µM],-7%
CC1=C(C(=O)Nc2ccccc2)C(c2ccco2)C(C#N)=C(SCC(=O)OC(C)C)N1 (centres undefined),-22%,0,-6%,?,?,2%
O=C1C=C(c2ccccc2)OC(=O)C1C(=O)c1ccccc1 (centres undefined),-8%,-100*,-2%,-7%,21%[7.67 µM],1%
CCOC(=O)CN1C(=O)S/C(=C/c2ccc(OC)c([N+](=O)[O-])c2)C1=O,0%,-24,8%,-2%,2%,6%
CCOC(=O)c1cnc2ccc(Br)cc2c1NCCN1CCOCC1,-3%,·,·,-6%,·,0%
O=C(O)CSc1cccc[n+]1[O-],-3%,4,-5%,1%,-2%[46.1 µM],-5%
CC[C@@H](C)[C@@H](CO[C@@H](Cc1ccccc1)C(=O)N[C@@H](CCS(C)(=O)=O)C(=O)OC(C)C)NC[C@@H](N)CS,-11%,·,·,35µM*,·,?
O=c1c(O)c(-c2ccc(O)c(O)c2)oc2ccccc12,?,·,10µM*,14µM*,·,10%
Cc1ccc(-c2csc(=Nc3ccccc3)n2Cc2ccc3c(c2)OCO3)cc1,?,·,·,-15%,·,3%
COc1ccc(OC)c(CCNC(=O)c2cnn(-c3ccccc3Cl)c2C2CCN(C(=O)OC(C)(C)C)CC2)c1,-13%,·,·,-15%,·,14%
CCOC(=O)C1CCN(C(c2ccccc2OC)c2c(O)cc(C)n(CCOC)c2=O)CC1 (centres undefined),-6%,·,·,?,·,?
COc1ccc(OC)c(/C=N/NC(=O)c2cc3c(OC)c(OC)ccc3[nH]2)c1,?,-112*,?,?,-5%,7%
O=C1c2ccccc2-c2onc3c(Oc4ccccc4)cc(O)c1c23,?,17,-6%,18µM*,-12%[46.1 µM],-7%
O=c1cc(-c2ccccc2)nc2nc(-c3ccco3)[nH]n12,5%,-117*,?,11%,-14%[46.1 µM],5%
COc1cc2c(cc1NC(=S)NC(=O)c1c(OC)cccc1OC)oc1ccccc12,-22%,?,-22%,-1%,-3%,28µM*
Cc1cc(/C=C2\SC(=S)NC2=O)c(C)n1-c1ccc(O)cc1,22µM*[quencher],·,?,7.9µM*,?,11%
Cc1ccc(Cc2c(C)nc3nc(SCC(=O)NCCC(C)C)nn3c2C)cc1,-15%,·,·,-13%,·,-1%
CCOc1ccc2c(c1)c(=O)c(S(=O)(=O)c1ccc(C)cc1)cn2Cc1ccccc1Cl,2%,·,·,3%,·,3%
COc1ccc(NC(=O)/C=C/c2ccccc2[N+](=O)[O-])c(OC)c1,?,?,-6%,13µM*,-5%,10%
CC(C)n1c(O)c(N=Nc2ccc(Cl)c(C(=O)O)c2)c2ccccc21,0%,·,0%,16µM*,-18%,-2%
CCOc1ccccc1NC(=O)NC(CC)c1c(-n2cccc2)sc2c1CCN(C)C2 (centres undefined),-15%,·,·,-17%,·,0%
